Rows were chosen to be rich in hits. Some 2.7% of all compounds tested hit in one or more screens of this group.
ALOX12 inh: inhibitors of human 12S-lipoxygenase ALOX12 | 580,000 tested, 1.1% active | P18054 | Potency, µM (series often up to 108 µM), actives largely listed as inhibitors | purified 12hLO, xylenol orange hydroperoxide absorbance
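Purified human 12hLO (150 nM final) in 25 mM Hepes, 0.01% Triton X-100, pH 7.0 was preincubated 15 min at room temperature with compound. Then 40 uM arachidonic acid was added, 30 min. Hydroperoxide was read by Fe-XO absorbance ratio 573/405 nm.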
A549 viability: A549 cytotoxicity, counter-screen for Nrf2 inhibitors; Potency, µM (highest dose often 46 µM), most hits filed as inhibitors; 390,000 tested, 0.16% active; A549 ARE-Fluc cells, CellTiter-Fluor viability, 18-24 h; AID 504648
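A549 ARE-Fluc cells in 5% FBS OPTI-MEM, 5000 cells/well, rested 2 h then exposed to compounds in concentration-response for 18-24 h at 37 °C. Viability by CellTiter-Fluor fluorescence (Ex 405/Em 525) after 30 min; luciferase luminescence (BugLite, 15 min, RT) read afterwards.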
ERG Ets-DNA blk: ERG Ets/DNA interaction inhibition; 370,000 tested, 0.028% active; AID 624246; fluorescence polarization, His-ERG Ets domain / labelled DNA; Potency, µM (top dose mostly 76.9 µM), hits mostly inhibitors; P11308; active means well fitted inhibition curve with a large enough effect in the polarisation, with a control signal flat; inconclusive means small, poorly fitted or top-dose-only effect, or effect the other way, or a change in a side signal; inactive means no such curve, though single readings can be large or run the other way; the % refers to the polarisation;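 further: polarization taken with two DNA probes labelled with fluorescein and Texas red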
Target sequence (P11308 whole entry, looked up, the tested form may be a part): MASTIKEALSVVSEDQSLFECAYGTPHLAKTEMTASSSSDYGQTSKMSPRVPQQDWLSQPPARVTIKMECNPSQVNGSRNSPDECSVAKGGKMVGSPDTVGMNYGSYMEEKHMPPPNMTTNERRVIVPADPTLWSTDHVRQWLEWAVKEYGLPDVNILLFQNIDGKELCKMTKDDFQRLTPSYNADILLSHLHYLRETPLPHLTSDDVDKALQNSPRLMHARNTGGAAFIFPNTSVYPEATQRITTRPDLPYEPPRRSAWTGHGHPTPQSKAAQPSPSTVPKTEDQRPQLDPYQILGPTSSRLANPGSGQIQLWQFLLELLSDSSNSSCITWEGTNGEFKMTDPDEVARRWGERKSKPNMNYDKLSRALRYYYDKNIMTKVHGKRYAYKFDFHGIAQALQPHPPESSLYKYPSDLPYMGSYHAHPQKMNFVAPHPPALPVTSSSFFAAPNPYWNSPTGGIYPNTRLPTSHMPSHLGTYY
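His-tagged ERG Ets domain (1 uM in the protein solution; 300mM KCl, 50mM Tris-HCl, 1mM EDTA, 1mM DTT, pH 7.5) received compound, then a probe mix of 5 nM fluorescein-DNA and 100nM Texas-615-DNA. Fluorescence polarization was read for both dyes.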
Nrf2 activator: Nrf2 pathway activation. AREc32 ARE-luciferase reporter (MCF7-derived line), luminescence, 24 h. Potency, µM (titrated, usually from 46.1 µM), actives largely listed as activators. 410,000 tested, 0.31% active; further: nearly all actives have a fitted effect of over 65% in size
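For detection, Steady-Glo was added and plates sat 30 min at RT; before that, AREc32_Fluc cells grown overnight in OPTI-MEM/5% FBS had been treated with 23 nL compound for 24 hr at 37 deg C.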
Nrf2 inh: inhibitors of Nrf2 signaling; A549 ARE-Fluc reporter, luciferase luminescence, 18-24 h; Potency, µM (top dose mostly 46 µM), actives largely listed as inhibitors; 360,000 tested, 2.1% active; further: nearly all actives have a fitted effect of over 60% in size
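Quantitative HTS in A549 cells stably bearing an antioxidant response element-firefly luciferase construct. Inhibition of Nrf2-driven transcription was scored by luminescence after 18-24 h of compound exposure at 37 °C.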
LDHA inh: blocks human lactate dehydrogenase A; P00338; purified LDHA, NADH/diaphorase-resazurin fluorescence; stronger effect = lower value; activity change, % (values are at about 110 or 230 µM); 480,000 tested, 0.15% active; in the data active means activity change below about -30%; inconclusive means mostly about -25% to -30%
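Remaining NADH was detected by diaphorase (0.133 mg/mL) converting 37 µM resazurin to fluorescent resorufin, read at 0 and 20 minutes. The preceding 5-minute room-temperature reaction used 2 nM LDHA, 0.2 mM sodium pyruvate and 0.06 mM NADH at pH 7.4.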
Hits are given with their value; . = inactive; ? = inconclusive; / = no result given; ! = repeats disagree. Unless noted, the call rests on the fitted dose curve; in most records, active means well fitted curve in the direction sought with a large enough effect; inconclusive means small, poorly fitted or top-dose-only effect, or another doubt; inactive means no such curve, though single readings can be large; an effect the other way counts as inactive or inconclusive.

SMILES	ALOX12 inh	A549 viability	ERG Ets-DNA blk	Nrf2 activator	Nrf2 inh	LDHA inh
COC(=O)c1nc(-c2ccc3c(n2)C(=O)C(N)=C(OC)C3=O)c(N)c(-c2ccc(OC)c(OC)c2O)c1C	15.8µM	.	.	.	.	.
COc1ccc(CN2C(=O)NC(=O)/C(=C\c3cc(OC)c(OC)c(OC)c3)C2=O)cc1	?	.	.	.	.	.
CN1C(=O)C(=Cc2ccccc2OCc2ccc(C(=O)O)cc2)C(=O)N(C)C1=O	.	.	.	.	.	-34.7
Clc1ccc(CNCCc2ccc3c(c2)OCO3)cc1	4.47µM	.	.	.	.	.
COc1ccc(C(=O)C2CCCN(Cc3cnc(C)s3)C2)cc1OC (stereo not drawn)	.	.	.	.	?	.
CC(C(=O)NCc1cccs1)N1CC=C(c2ccccc2)CC1 (stereo not drawn)	?	/	/	/	/	.
O=[N+]([O-])c1ccc(N2CCC(O)CC2)c2ccncc12	.	/	/	/	/	.
Cc1nnc(C(C)N2CCN(C(=O)Cc3ccccc3C)CC2)o1 (stereo not drawn)	.	/	/	/	/	.
Cc1cc(OS(C)(=O)=O)c2c3c(c(=O)oc2c1)CCCC3	?	/	/	/	/	.
O=C(C1CCN(S(=O)(=O)c2ccc(Br)s2)CC1)N1CCN(c2cccc(C(F)(F)F)c2)CC1	.	.	.	.	2.91µM	.
CCCN1CCc2cc(O)cc3c2C1Cc1ccc(O)c(O)c1-3 (stereo not drawn)	7.94µM	/	/	/	/	/
C=CCN1CCc2cccc3c2[C@H]1Cc1ccc(O)c(O)c1-3	7.94µM	.	.	.	?	.
CCN(CC)C(=O)c1ccc(NC(=O)CSc2ccc3ccccc3n2)cc1	.	/	/	/	/	.
Cc1cccc(Cn2cccc(C(=O)Nc3nnc(C)s3)c2=O)c1	.	.	.	.	/	.
CCCOP(=O)(OCCC)C(NC(=O)c1cc(OC)c(OC)c(OC)c1)c1ccccc1 (stereo not drawn)	.	.	.	.	.	.
CCC(COC(=O)c1cc(OC)c(OC)c(OC)c1)(c1ccccc1)N(C)C (stereo not drawn)	.	.	.	.	20.6µM!	.
COc1ccc(C(=O)C2CCCN(Cc3cnc(C)s3)C2)c(OC)c1 (stereo not drawn)	.	.	.	.	20.6µM	.
COc1ccc2c(c1O)-c1cc(O)cc3c1[C@@H](C2)N(C)CC3	.	/	/	/	/	/
CN1C(=O)C(=Cc2ccccc2OCc2ccccc2Cl)C(=O)N(C)C1=O	?	.	.	.	.	-45.0
Oc1c(Cl)c(Cl)c(Cl)c(Cl)c1Cl	.	.	.	.	23.1µM	.
NCCc1cccc(N)n1	.	/	/	/	/	.
C=C1N2CCC(CC2)C1(O)c1ccc(C)cc1 (stereo not drawn)	.	.	.	.	.	.
Nc1c(C(=O)OC2CCCCC2)c2nc3ccccc3nc2n1CC1CCCO1 (stereo not drawn)	.	.	.	.	23.1µM	.
CCN(CC)C(=O)c1ccc(NC(=O)CCn2nc(-c3ccc(C)cc3)c3ccccc3c2=O)cc1	.	.	.	.	18.4µM	.
Cc1cccc(OCCn2cccc2/C=C2/C(=O)NC(=O)N(Cc3ccco3)C2=O)c1	.	.	.	.	?	.
SMILES	ALOX12 inh	A549 viability	ERG Ets-DNA blk	Nrf2 activator	Nrf2 inh	LDHA inh
Cc1ccccc1NC(=NCCCN1CC1)Nc1ccccc1C	.	13µM	.	.	.	.
C1=C(c2c[nH]c3ccccc23)CCN(Cc2ccccc2)C1	?	.	.	.	6.51µM	.
CCCNC(=O)c1cn(Cc2ccccc2)c2ccccc12	.	/	/	/	/	.
N#C/C(=C\c1ccccc1)C(=O)Nc1ccc(Br)cc1C(=O)c1ccccc1	.	/	/	/	/	.
Cc1ccc(C2SCC(=O)Nc3n[nH]c(C)c32)cc1 (stereo not drawn)	.	/	/	/	/	.
COc1ccc(C=C2C(=O)N(C)C(=O)N(C)C2=O)cc1CSc1ccccn1	?	.	.	.	.	.
Cc1ccc2c(c1)C(Cc1nc3ccccc3c(=O)n1-c1ccc(Cl)cc1)C(=O)N2 (stereo not drawn)	?	/	/	/	/	.
CC(O)C1C=CC=CC(=O)OC2CC3OC4C5OC5(C)CCC4(COC(=O)C4OC4(C)C(O)CO1)C2(C)C31CO1 (stereo not drawn)	31.6µM	/	.	.	0.231µM	.
Cn1nc(C2CCCC2)cc1[C@H]1CN2CC[C@H]1C[C@@H]2CNC(=O)c1ccc2c(c1)OCO2	.	/	/	/	/	/
COc1ccc(CN2C(=O)NC(=O)/C(=C\c3ccco3)C2=O)cc1	39.8µM	.	.	.	.	.
COc1cc2c(cc1Oc1ccccc1)NC(=O)C21CCN(c2cnccn2)CC1	.	/	/	/	/	/
Cc1cccc(C(=O)Nc2nnc(SCC(=O)NCc3ccco3)s2)c1	.	.	.	3.16µM	.	.
COc1cc2c(cc1OCc1ccccc1)NC(=O)C21CCN(c2ncc(F)cn2)CC1	.	/	/	/	/	/
COC1C(C)OC(OC2CC(C)(O)Cc3cc4c(c(O)c32)C(=O)c2c(O)cc3c(c2C4=O)OC2OC3(C)C(O)C(N(C)C)C2O)C(OC)C1(C)OC (stereo not drawn)	?	?	7.08µM	.	?	.
O=C(Nc1ccc2nc3n(c(=O)c2c1)CCCCC3)c1cccc(C(F)(F)F)c1	.	.	.	.	11.6µM	.
COc1ccc([N+](=O)[O-])cc1CSc1ccccn1	?	.	.	11.2µM	.	.
C=C1C(O)(c2ccccc2)C2CC[N+]1(C)CC2 (stereo not drawn)	?	.	/	.	.	-37.5
C=CCN1CCC23c4c5ccc(O)c4OC2/C(=N/N=C2\CCC4(O)C6Cc7ccc(O)c8c7C4(CCN6CC=C)C2O8)CCC3(O)C1C5 (stereo not drawn)	.	/	/	/	/	/
O=C(CC1CCCCC1)N1CCC(c2nc(-c3ccc(S(=O)(=O)N4CCCC4)cc3)no2)CC1	.	.	.	.	20.6µM	.
O=C1NC(=O)N(Cc2ccco2)C(=O)/C1=C\c1cccn1CCOc1ccc(Cl)cc1	39.8µM	.	.	.	.	.
C=C(C)[C@@H]1CC=C(C=O)CC1	.	/	/	/	/	/
O=C(O)c1cc[c]([Hg][Cl])cc1	/	.	.	.	.	-61.4
FC(F)(F)c1ccc(CNCCc2ccc3c(c2)OCO3)cc1	1.78µM	.	.	.	.	.
COc1ccc2c(c1)C1(CCN(C(=O)c3ccccc3Br)C1)C(=O)N2 (stereo not drawn)	31.6µM	/	/	/	/	/
O=C(COc1ccccc1)N1CCN(CC2CC=CCC2)CC1 (stereo not drawn)	0.631µM	.	.	.	.	?
Fc1ccccc1CNCCc1ccc2c(c1)OCO2	?	.	.	.	.	.
O=C(NCC1CC1)c1cn(C2CNC2)nn1	.	/	/	/	/	/
CC(C)N(C(=O)CN1CC=C(c2c[nH]c3ccccc23)CC1)C(C)C	.	/	/	/	/	.

Bioassay records deposited in PubChem by National Center for Advancing Translational Sciences (NCATS).
